Measurements: PubChem BioAssay (EPA / NIEHS)
Some compounds were tested as several samples or in several runs, with calls that do not always agree. Active and inactive are the calls of the source. Rule for the calls: active = hit-call score of the fitted dose curve at least 0.9, where 1 is the maximum; inactive = score below 0.9.

Target: Heat shock factor protein 1 (Homo sapiens) (UniProt Q00613)
Assay: ATG_HSE_CIS: Attagene CIS-FACTORIAL HepG2 Assay for human Heat Shock Transcription Factor 1 (HSE) (AID 2282953)
Settings: HepG2 HSE cis-reporter, Attagene RNA transcription; actives raise or lower the signal
Protocol: ATG_CIS is a cell-based, multiplexed-readout assay that uses HepG2, a human liver cell line, with measurements taken at 24 hours after chemical dosing in a 24-well plate.ATG_HSE_CIS is one of 52 assay component(s) measured or calculated from the ATG_CIS assay. It is designed to make measurements of mRNA induction, a form of inducible reporter, as detected with fluorescence intensity signals by Reverse transcription polymerase chain reaction (RT-PCR) and Capillary electrophoresis technology.Data from the assay component ATG_HSE_CIS was analyzed into 1 assay endpoint. This assay endpoint, ATG_HSE_CIS, was analyzed with bidirectional fitting relative to DMSO as the negative control and baseline of activity. Using a type of inducible reporter, measures of mRNA for gain or loss-of-signal activity can be used to understand the reporter gene at the transcription factor-level as they relate to the gene HSF1. Furthermore, this assay endpoint can be referred to as a primary readout, because this assay has produced multiple assay endpoints where this one serves a reporter gene function. To generalize the intended target to other relatable targets, this assay endpoint is annotated to the dna binding intended target family, where the subfamily is heat shock protein.
Human liver HepG2 cells are transiently transfected with multiple reporter transcription units (MRTUs) in 6-well plates using FuGene 6 reagent (Roche; 3 ml FuGene/1 mg DNA). The MRTU constructs are regulated by a cis-regulating element (promoter). […] A major difference between the CIS and TRANS system is that in CIS activities of endogenous TFs are measured, whereas the TRANS assay evaluates changes in activities of exogenous, chimeric NR-Gal4 proteins. […] At the end of 24 hour incubation, total RNA was isolated using TriZol reagent (Invitrogen). The isolated RNA is then reverse-transcribed using oligo(dT) primer and Mo-MLV reverse transcriptase (Invitrogen) with DNAse I (Ambion) treatment for 30 min. The one-tenth of the produced cDNA was amplified by PCR using Taq DNA polymerase (Invitrogen) and two reporter sequence-specific primers. The PCR products were fluorescently labeled by primer extension with 6-arboxyfluorescein (6-FAM) 5'-labeled reporter sequence-specific primer (2 min at 95 C, 20 s at 68 C and 10 min at 72 C) and these products were digested with 5U of HpaI (New England Biolabs) for 2h at 37 C. The fragments were purified using Qiaquick PCR columns (Qiagen), analyzed on an ABI 3130xL genetic analyzer (Applied Biosystems) with peak positions identified by using a set of X-rhodamine (ROX)-labeled MapMarker1000 molecular weight standards (BioVentures). The raw capillary electrophoresis data was processed using Attagraph software (Attagene).

Heat shock factor protein 1 (Homo sapiens), sequence (Q00613 whole entry, looked up): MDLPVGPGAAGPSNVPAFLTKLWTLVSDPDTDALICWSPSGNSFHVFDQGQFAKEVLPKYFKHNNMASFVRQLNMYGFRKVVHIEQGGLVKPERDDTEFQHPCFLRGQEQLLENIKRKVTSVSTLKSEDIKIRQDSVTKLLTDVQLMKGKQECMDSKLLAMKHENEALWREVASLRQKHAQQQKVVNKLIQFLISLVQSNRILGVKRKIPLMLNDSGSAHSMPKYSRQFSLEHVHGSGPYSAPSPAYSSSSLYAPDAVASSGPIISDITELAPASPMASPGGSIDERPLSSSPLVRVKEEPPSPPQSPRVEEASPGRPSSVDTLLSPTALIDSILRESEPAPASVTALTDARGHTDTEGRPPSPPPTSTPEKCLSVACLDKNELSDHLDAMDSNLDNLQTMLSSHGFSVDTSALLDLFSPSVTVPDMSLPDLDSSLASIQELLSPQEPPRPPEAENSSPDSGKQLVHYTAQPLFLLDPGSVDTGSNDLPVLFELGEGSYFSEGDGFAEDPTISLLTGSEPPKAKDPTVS

Row | Compound | outcome | AC50
1 | Nc1ccc([N+](=O)[O-])cc1Cl | inactive | –
2 | COP(=O)(O)OC | inactive | –
3 | CCN(CC)c1ccccc1 | inactive | –
4 | CC(Cl)(Cl)C(=O)O | inactive | –
5 | OCC(F)(F)OC(F)(F)C(F)(F)OC(F)(F)C(F)(F)OC(F)(F)CO | inactive | –
6 | O=C(O)C(F)(F)C(F)(F)C(=O)O | inactive | –
7 | CC(=O)c1ccc(-c2ccccc2)cc1 | inactive | –
8 | CCOC(=O)c1ccccc1N | inactive | –
9 | Cc1cccc(N)c1 | inactive | –
10 | c1cc2c3c(cccc3c1)CC2 | inactive | –
11 | CCC(C)(C)c1ccc(O)cc1 | inactive | –
12 | c1nc[nH]n1 | inactive | –
13 | c1ccc2c(c1)Nc1ccccc1S2 | inactive | –
14 | CCCCOCC1CO1 (stereo not given) | inactive | –
15 | CC(C)(C)c1ccc(O)cc1 | inactive | –
16 | N#C/C=C/c1ccccc1 | inactive | –
17 | Cc1ccc([N+](=O)[O-])cc1C | inactive | –
18 | OCC(F)(F)OC(F)(F)C(F)(F)OC(F)(F)CO | inactive | –
19 | C/C(=N\NC(=O)Nc1cc(F)cc(F)c1)c1ncccc1C(=O)O | inactive | –
20 | ClC(Cl)c1ccccc1 | inactive | –

Row | Compound | outcome | AC50
21 | CC(C)(C)c1ccccc1OP(=O)(Oc1ccccc1)Oc1ccccc1 | inactive | –
22 | Nc1ccc2ccccc2c1 | inactive | –
23 | FC(F)(F)C(F)(C(F)(F)F)C(F)(F)C(F)(F)CC1CO1 (stereo not given) | inactive | –
24 | ClC1=C(Cl)C2(Cl)C3C(Cl)C(Cl)CC3C1(Cl)C2(Cl)Cl (stereo not given) | – | 50 µM (active)
25 | N#Cc1ccc(O)cc1 | inactive | –
26 | c1ccc2c(c1)sc1ccccc12 | inactive | –
27 | FC(F)(F)c1ccc(Cl)cc1 | inactive | –
28 | OCC(F)(F)OC(F)(F)C(F)(F)OC(F)(F)C(F)(F)OC(F)(F)F | inactive | 75.6 µM (active)
29 | O=c1ssc(Cl)c1Cl | – | 61.2 µM (active)
30 | COCCOCCO | inactive | –
31 | CC(Cc1ccc(OCC(=O)O)cc1)NCC(O)c1csc(C(F)(F)F)n1 (stereo not given) | inactive | –
32 | Cc1ccc2c(c1N)C(=O)c1ccccc1C2=O | inactive | –
33 | C=CC(=O)OCC(CC)(COC(=O)C=C)COC(=O)C=C | inactive | –
34 | CC(Cl)CN(C)C (stereo not given) | inactive | –
35 | Cn1[nH]nnc1=S | inactive | –
36 | CC(C)CBr | inactive | –
37 | O=S(=O)(F)C(F)(F)C(F)(F)C(F)(F)C(F)(F)C(F)(F)C(F)(F)C(F)(F)C(F)(F)F | inactive | –
38 | CCCCCCCc1ccc(O)cc1 | inactive | –
39 | COP(=O)(CCC(=O)NCO)OC | inactive | –
